Laboratory results from PubChem BioAssay.
Active and inactive are the calls of the source.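 How the source made its calls, unless noted: active means inhibition at or above 50% at 10 µM; inactive means inhibition below 50%.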

What was measured:
[1] = inhibitors of TNFa-induced NFkB p65 translocation, primary screen, imaging, HUVEC, MLSMR starter and 10KST1 sets (AID 438;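 active means inhibition above 20% together with a positive visual image hit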;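 further: compound added about 3h40 before a 20 min TNFalpha stimulation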;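 on inhibition: signal is the nuclear over cytoplasmic p65 intensity ratio per well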); conditions: HUVEC TNFa-induced p65 nuclear translocation; cell count: measured here: nuclei count (cytotoxicity indicator), at 2.08 µM; inhibition: at 2 µM, stronger effect = higher value, 0% TNFa-plus-vehicle, 100% no-TNFa wells
[2] = inhibitors of mutant huntingtin aggregation, primary screen, imaging, exon1htt(103Q)mCFP cells, high-content imaging (AID 483;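 active means visual image review flags a hit and inhibition of aggregation exceeds 20%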;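 further: compound exposure lasted 3 days before fixation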;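 on nuclei count: percent of the per-plate median nuclei count of sample wells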); conditions: exon1htt(103Q)mCFP cell line, aggregate imaging, at 2 µM; inhibition of aggregation: stronger effect = higher value; nuclei count: measured here: cell count, toxicity
[3] = inhibitors of E-selectin induction by TNFa, primary screen, imaging, HUVEC, immunofluorescence, MLSMR starter and 10KST1 sets (AID 487;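 active means visually confirmed hit in the image check and inhibition above 20%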;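 on inhibition: signal is fraction of cell area covered by stained E-selectin grains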;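 on nuclei count: 100% = median nuclei count of all wells on the same plate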); conditions: HUVEC TNFalpha-induced E-selectin immunofluorescence imaging, at 2 µM; inhibition: stronger effect = higher value; nuclei count: measured here: cell number, toxicity
[4] = target: Voltage-gated potassium channel subunit beta-2 (Rattus norvegicus) (UniProt P62483); assay: KvBeta enzyme negative modulators, primary screen, biochemical, NADPH fluorescence (AID 622;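 active means fluorescence slope higher than the sample average by over 3 SD, cut at about -0.22 in these data, passing the limit was not always enough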;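 further: slope of raw intensity against log time taken from 70 to 1610 s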); conditions: recombinant KvBeta, 4-cyanobenzaldehyde reduction, at 10 µM, stronger effect = higher value
Sequence of Voltage-gated potassium channel subunit beta-2 (Rattus norvegicus) (P62483 whole entry, looked up): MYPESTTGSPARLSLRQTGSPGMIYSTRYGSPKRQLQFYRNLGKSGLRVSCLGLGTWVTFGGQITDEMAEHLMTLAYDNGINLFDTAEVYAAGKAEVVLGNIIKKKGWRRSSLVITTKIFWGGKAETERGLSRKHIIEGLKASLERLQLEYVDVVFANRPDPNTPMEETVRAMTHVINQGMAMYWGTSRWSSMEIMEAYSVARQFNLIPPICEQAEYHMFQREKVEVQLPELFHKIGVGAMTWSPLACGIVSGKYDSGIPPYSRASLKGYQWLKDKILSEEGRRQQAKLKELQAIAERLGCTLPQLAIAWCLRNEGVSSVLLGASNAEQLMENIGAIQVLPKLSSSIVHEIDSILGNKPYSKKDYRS

[5] = target: Voltage-gated potassium channel subunit beta-2 (Rattus norvegicus) (UniProt P62483); assay: KvBeta positive modulators, primary screen, biochemical, NADPH fluorescence (AID 623;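 active means NADPH fluorescence slope more negative than the mean of all samples by about 3 SD, 99.7% confidence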;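 further: fluorescence intensity change per second fitted from 20 to 320 s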); conditions: Recombinant KvBeta, NADPH fluorescence decrease slope, 10 min; at 10 µM; stronger effect = lower value
[6] = target: Alpha-2C adrenergic receptor (Homo sapiens) (UniProt P18825); assay: modulators of alpha2C/GIRK thallium flux, primary screen, cell-based, HEK293 alpha2C/GIRK1/2 (AID 624;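 active means fluorescence slope after compound addition differing from the mean of all screened samples at 99.7% confidence, in either direction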;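 further: slope of fluorescence ratio to pre-addition baseline per second over 15 to 24 s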); conditions: thallium flux BTC fluorescence, at 10 µM, actives lie on both sides
Sequence of Alpha-2C adrenergic receptor (Homo sapiens) (P18825 whole entry, looked up): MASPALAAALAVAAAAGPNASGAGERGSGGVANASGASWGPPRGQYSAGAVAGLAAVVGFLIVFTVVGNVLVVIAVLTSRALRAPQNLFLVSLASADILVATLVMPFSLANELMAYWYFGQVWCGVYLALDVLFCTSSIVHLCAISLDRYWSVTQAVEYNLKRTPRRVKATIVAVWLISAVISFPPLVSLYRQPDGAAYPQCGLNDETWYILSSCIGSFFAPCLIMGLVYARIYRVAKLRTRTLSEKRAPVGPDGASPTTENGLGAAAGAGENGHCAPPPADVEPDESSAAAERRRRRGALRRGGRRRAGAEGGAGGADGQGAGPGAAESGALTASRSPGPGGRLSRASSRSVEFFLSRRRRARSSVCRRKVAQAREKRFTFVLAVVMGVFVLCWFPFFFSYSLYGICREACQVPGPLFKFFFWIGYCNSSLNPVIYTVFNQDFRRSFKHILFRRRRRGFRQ

[7] = inhibitors of Sendai virus-induced IRF3 signaling, primary screen, TLR/RLR signaling modifier project, cell-based, Sendai virus stimulus, luciferase, 10K MLSCN set (AID 602276); conditions: HEK293 RL24 IRF3 luciferase reporter, at 10 µM, stronger effect = higher value;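 further: firefly luciferase from ISG56 promoter only with Renilla not read in this screen; 0% = Sendai virus plus DMSO and 100% = medium plus DMSO without virus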
[8] = inhibitors of poly I:C-induced TLR3 signaling, primary screen, cell-based, poly I:C stimulus, luciferase, 10K MLSCN set (AID 602277;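 active means inhibition of the reporter signal at or above 50%; inactive means inhibition below 50%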); conditions: HEK293-TLR3 RL24 IRF3 luciferase reporter, at 10 µM, stronger effect = higher value

Compound	cell count [1]	inhibition [1]	inhibition of aggregation [2]	nuclei count [2]	inhibition [3]	nuclei count [3]	fluorescence slope [4]	NADPH fluorescence slope [5]	slope [6]	inhibition [7]	inhibition [8]
COc1cc2c(C#N)c(N3CCOCC3)nc(N)c2c(N)n1	694	-7.8% (inactive)	-18.2% (inactive)	117%	-22.5% (inactive)	114%	-0.0448 (inactive)	-2.1e-06 (inactive)	0.00579 (inactive)	15.2% (inactive)	46.9% (inactive)
CCOc1ccccc1NC(=O)CCN1CCN(S(=O)(=O)c2ccc(Br)cc2)CC1	572	-12.3% (inactive)	-10.2% (inactive)	117%	-67.4% (inactive)	65.1%	-0.526 (inactive)	-5.3e-05 (inactive)	0.00415 (inactive)	12.6% (inactive)	21.5% (inactive)
CCCS(=O)(=O)N1CCCC(C(=O)NC(C)c2ccc3c(c2)OCCO3)C1 (centres undefined)	719	-10.9% (inactive)	0.2% (inactive)	101%	-26.6% (inactive)	100%	-0.475 (inactive)	1.2e-05 (inactive)	0.00535 (inactive)	9.72% (inactive)	13.6% (inactive)
COc1ccc(-n2c(Cc3cccn3C)nnc2SCC(=O)Nc2ccc(Cl)cc2)cc1	678	-5.8% (inactive)	8.1% (inactive)	85%	-22.9% (inactive)	119%	-0.567 (inactive)	-5e-06 (inactive)	0.0052 (inactive)	11.4% (inactive)	23.2% (inactive)
O=C(CSc1nnc(CNC(=O)c2cccs2)o1)NC1CCCC1	613	-14.4% (inactive)	10.3% (inactive)	93.1%	-2.3% (inactive)	123%	-0.318 (inactive)	-5e-05 (inactive)	0.00569 (inactive)	16.7% (inactive)	12.5% (inactive)
Cn1nc(C(=O)NC2CCCCCC2)ccc1=O	348	-4.6% (inactive)	14% (inactive)	105%	-2.2% (inactive)	121%	-0.608 (inactive)	-2.1e-05 (inactive)	0.00579 (inactive)	9.51% (inactive)	11.7% (inactive)
Fc1cccc2sc(N3CCOCC3)nc12	255	-8.3% (inactive)	16.8% (inactive)	68.5%	6.6% (inactive)	51.7%	-0.387 (inactive)	-3.9e-05 (inactive)	0.00353 (inactive)	-10.5% (inactive)	-45.8% (inactive)
S=c1[nH]ncn1-c1ccccn1	681	-11% (inactive)	-25.8% (inactive)	114%	-40.7% (inactive)	109%	-0.41 (inactive)	-3.7e-05 (inactive)	0.00408 (inactive)	1.29% (inactive)	8.61% (inactive)
O=C(NC1CCCC1)C(c1ccco1)N(Cc1ccccc1)C(=O)c1csnn1 (centres undefined)	426	5.4% (inactive)	-6.3% (inactive)	97.6%	-9.3% (inactive)	107%	-0.582 (inactive)	-3.8e-05 (inactive)	0.006 (inactive)	17.4% (inactive)	29.4% (inactive)
Cc1nc2ccccc2c2oc(C(=O)N3CCN(C(=O)c4ccco4)CC3)cc12	784	11.3% (inactive)	0% (inactive)	65.6%	4.8% (inactive)	98.3%	-0.585 (inactive)	-1.4e-05 (inactive)	0.00761 (inactive)	6.87% (inactive)	12.8% (inactive)
O=C(O)CCc1ccc(-c2ccc(Br)cc2)n1CC(=O)O	339	7.5% (inactive)	-4.6% (inactive)	90%	-65% (inactive)	112%	-0.378 (inactive)	-5.5e-05 (inactive)	0.00594 (inactive)	10.9% (inactive)	28.5% (inactive)
CCOC(=O)CSc1nnc(-c2ccccc2OC)o1	574	-3.6% (inactive)	-42.2% (inactive)	112%	-74.1% (inactive)	105%	-0.523 (inactive)	-0.000143 (inactive)	0.00552 (inactive)	-10.7% (inactive)	99.6% (active)
C/C(=N\O)C(=O)NCc1ccccn1	290	0.5% (inactive)	4.5% (inactive)	108%	-55.3% (inactive)	104%	-0.431 (inactive)	1.8e-05 (inactive)	0.00348 (inactive)	-4.43% (inactive)	-25.9% (inactive)
Cc1ccc(CCNC(=O)C2CCN(S(=O)(=O)c3ccc4c(c3)CCC(=O)N4)CC2)cc1	742	2.2% (inactive)	-19.2% (inactive)	114%	27% (inactive)	102%	-0.56 (inactive)	1.8e-05 (inactive)	0.00653 (inactive)	-8.22% (inactive)	-0.993% (inactive)
